Measured values taken from PMC8222333, “AsCas12a ultra nuclease facilitates the rapid generation of therapeutic cell medicines”.
Substitutions are numbered along the chain they refer to.

B1: CCCG (dsDNA)
DNA 1: GCTATCTAGTGCTCAGTACGCACTGCCCGAGGAAACTTCTGGCAGGACCAGGTCATGAGATCGGAAGAGCACACGTCTGAACTCCAGTCA
DNA 2: TGACTGGAGTTCAGACGTGTGCTCTTCCGATCTCATGACCTGGTCCTGCCAGAAGTTTCCTCGGGCAGTGCGTACTGAGCACTAGATAGC
RNA: AAUUUCUACUCUUGUAGAUAGGAAACUUCUGGCAGGACC
B2: CGTT (dsDNA)
DNA 1: B1 DNA 1 with C27G, C28T, G29T
DNA 2: B1 DNA 2 with C62A, G63A, G64C
RNA: B1 RNA
B3: CTAG (dsDNA)
DNA 1: B1 DNA 1 with C27T, C28A
DNA 2: B1 DNA 2 with G63T, G64A
RNA: B1 RNA
B4: CTAT (dsDNA)
DNA 1: B1 DNA 1 with C27T, C28A, G29T
DNA 2: B1 DNA 2 with C62A, G63T, G64A
RNA: B1 RNA
B5: CTCT (dsDNA)
DNA 1: B1 DNA 1 with C27T, G29T
DNA 2: B1 DNA 2 with C62A, G64A
RNA: B1 RNA
B6: CTGT (dsDNA)
DNA 1: B1 DNA 1 with C27T, C28G, G29T
DNA 2: B1 DNA 2 with C62A, G63C, G64A
RNA: B1 RNA
B7: GATC (dsDNA)
DNA 1: B1 DNA 1 with C26G, C27A, C28T, G29C
DNA 2: B1 DNA 2 with C62G, G63A, G64T, G65C
RNA: B1 RNA
B8: GCCA (dsDNA)
DNA 1: B1 DNA 1 with C26G, G29A
DNA 2: B1 DNA 2 with C62T, G65C
RNA: B1 RNA
B9: GCGC (dsDNA)
DNA 1: B1 DNA 1 with C26G, C28G, G29C
DNA 2: B1 DNA 2 with C62G, G63C, G65C
RNA: B1 RNA
B10: GGCG (dsDNA)
DNA 1: B1 DNA 1 with C26G, C27G
DNA 2: B1 DNA 2 with G64C, G65C
RNA: B1 RNA
B11: GGGG (dsDNA)
DNA 1: B1 DNA 1 with C26G, C27G, C28G
DNA 2: B1 DNA 2 with G63C, G64C, G65C
RNA: B1 RNA
B12: GTAA (dsDNA)
DNA 1: B1 DNA 1 with C26G, C27T, C28A, G29A
DNA 2: B1 DNA 2 with C62T, G63T, G64A, G65C
RNA: B1 RNA
B13: GTAT (dsDNA)
DNA 1: B1 DNA 1 with C26G, C27T, C28A, G29T
DNA 2: B1 DNA 2 with C62A, G63T, G64A, G65C
RNA: B1 RNA
B14: GTCA (dsDNA)
DNA 1: B1 DNA 1 with C26G, C27T, G29A
DNA 2: B1 DNA 2 with C62T, G64A, G65C
RNA: B1 RNA
B15: GTGC (dsDNA)
DNA 1: B1 DNA 1 with C26G, C27T, C28G, G29C
DNA 2: B1 DNA 2 with C62G, G63C, G64A, G65C
RNA: B1 RNA
B16: TACT (dsDNA)
DNA 1: B1 DNA 1 with C26T, C27A, G29T
DNA 2: B1 DNA 2 with C62A, G64T, G65A
RNA: B1 RNA

Molecular target: dAsCas12a E174R (Acidaminococcus sp., UniProt U2UMQ6 1-1307, E174R;D908A;E993A;D1235A)
Assay: Spec-seq (native PAGE EMSA with sequencing of bound and unbound); 25 mM Tris-HCl pH 7.4, 150 mM KCl, 5 mM MgCl2, 10% glycerol, 1 mM DTT, 40 ng/uL salmon sperm DNA; 400 nM Cas12a, 480 nM crRNA, 50 nM library, 37 C 1 h; native PAGE at room temperature; high values mean tight binding
Conditions: protein: recombinant
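Also: relative affinity from the bound to unbound sequence frequency ratio in Spec-seq.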

Binder | binding signal [lnKA]
B1 | -8.56
B2 | -8.95
B3 | -8.81
B4 | -8.81
B5 | -8.73
B6 | -8.89
B7 | -8.27
B8 | -8.91
B9 | -8.88
B10 | -8.97
B11 | -8.85
B12 | -9
B13 | -8.95
B14 | -8.52
B15 | -8.98
B16 | -8.98

Molecular target: dAsCas12a S542R (Acidaminococcus sp., UniProt U2UMQ6 1-1307, S542R;D908A;E993A;D1235A)
Assay: as above
Conditions: protein: recombinant

Binder | binding signal [lnKA]
B1 | -6.18
B2 | -8.31
B3 | -8.57
B4 | -8.52
B5 | -7.58
B6 | -8.52
B7 | -8.34
B8 | -6.67
B9 | -8.38
B10 | -8.43
B12 | -8.01
B13 | -8.41
B14 | -6.38
B15 | -8.4
B16 | -7.99

Molecular target: d-enCas12a (Acidaminococcus sp., UniProt U2UMQ6 1-1307, E174R;S542R;K548R;D908A;E993A;D1235A)
Assay: as above
Conditions: protein: recombinant

Binder | binding signal [lnKA]
B1 | -4.37
B2 | -5.2
B3 | -5.78
B4 | -5.65
B5 | -3.44
B6 | -5.79
B7 | -3.86
B8 | -4.72
B9 | -5.81
B10 | -5.65
B11 | -5.75
B12 | -5.51
B13 | -5.69
B14 | -2.71
B15 | -5.24
B16 | -2.8

Molecular target: d-enCas12a-Ultra (Acidaminococcus sp., UniProt U2UMQ6 1-1307, E174R;S542R;K548R;M537R;F870L;D908A;E993A;D1235A)
Assay: as above
Conditions: protein: recombinant

Binder | binding signal [lnKA]
B1 | -0.97
B2 | -2.1
B3 | -3.2
B4 | -3.31
B5 | -0.714
B6 | -3.21
B7 | -1.57
B8 | -1.33
B9 | -3.32
B10 | -2.64
B11 | -3.49
B12 | -3.27
B13 | -3.33
B14 | -0.526
B15 | -2.1
B16 | -0.733
